In the supplement of paper PMC12645437, “Orthogonal IMiD-Degron Pairs Induce Selective Protein Degradation in Cells” (ACS Chemical Biology, 2025):
Whole data set: some 8,300 sequences, median “log2 fold change of degron read counts, EGFP-low vs EGFP+ sorted cells (limma voom), compound-induced degradation” near -1.1, cut for the highest 2% near 3.2. What follows is part of a selection rich in the highest values, with near analogues and random picks from the rest.

Target: T1, CRBN, Q96SW2
T1 chain: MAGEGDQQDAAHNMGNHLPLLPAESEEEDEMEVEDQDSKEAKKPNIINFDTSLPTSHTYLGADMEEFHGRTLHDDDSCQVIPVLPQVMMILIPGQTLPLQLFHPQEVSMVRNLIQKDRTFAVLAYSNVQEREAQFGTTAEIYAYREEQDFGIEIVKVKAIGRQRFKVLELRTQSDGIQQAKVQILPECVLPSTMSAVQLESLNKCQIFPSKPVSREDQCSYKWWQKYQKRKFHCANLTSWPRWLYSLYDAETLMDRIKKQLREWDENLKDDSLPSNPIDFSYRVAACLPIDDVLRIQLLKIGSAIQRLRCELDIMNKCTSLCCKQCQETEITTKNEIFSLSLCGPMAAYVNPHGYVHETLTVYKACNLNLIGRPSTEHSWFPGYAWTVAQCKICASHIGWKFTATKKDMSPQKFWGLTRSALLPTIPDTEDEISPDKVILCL
Assay: log2 fold change of degron read counts, EGFP-low vs EGFP+ sorted cells (limma voom), compound-induced degradation; higher = more compound-induced degradation of the degron-EGFP fusion; degrons are variants of IKZF1/3 zinc finger 2; compound dose not given here
Conditions: Jurkat, 18 h

[1] = compound: compound 19 (5-tert-butyl-thalidomide)
[2] = compound: compound 22 (5-morpholino-thalidomide)
[3] = compound: compound 33 (diphenyl IMiD analogue)
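Also: pooled lentiviral library of zinc finger degron-EGFP fusions in mCherry-positive Jurkat cells, FACS-sorted after compound exposure, with degron abundance counted by next-generation sequencing.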

FHCPICGHSFTQKGNLLRHIKL [46F_47H_49P_50I_52G_53H_54S_55F_67L_, Q9UKT9]
log2 fold change of degron read counts [1]: -2.13 | log2 fold change of degron read counts [2]: -1.94 | log2 fold change of degron read counts [3]: -1.36 | log2 fold change of degron read counts (compound: thalidomide): -2.32

FDCNQCGRHFTQKGNLLRHIKL [46F_47D_49N_50Q_52G_53R_54H_55F_67L_, Q9UKT9]
log2 fold change of degron read counts [1]: -2.61 | log2 fold change of degron read counts [2]: -2.91 | log2 fold change of degron read counts [3]: -2.55 | log2 fold change of degron read counts (compound: thalidomide): -2.64

FFCEQCGAIFTQKGNLLRHIKL [46F_47F_49E_50Q_52G_53A_54I_55F_67L_, Q9UKT9]
log2 fold change of degron read counts [1]: -0.0994 | log2 fold change of degron read counts [2]: 0.676 | log2 fold change of degron read counts [3]: -1.15 | log2 fold change of degron read counts (compound: thalidomide): -1.09

LGCNQCGFSCTQKGNLLRHIKL [46L_47G_49N_50Q_52G_53F_54S_55C_67L_, Q9UKT9]
log2 fold change of degron read counts [1]: -1.87 | log2 fold change of degron read counts [2]: -2.27 | log2 fold change of degron read counts [3]: -1.97 | log2 fold change of degron read counts (compound: thalidomide): -1.71

FHCNQCGHDFTQKGNLLRHIKL [46F_47H_49N_50Q_52G_53H_54D_55F_67L_, Q9UKT9]
log2 fold change of degron read counts [1]: -2.36 | log2 fold change of degron read counts [2]: -2.92 | log2 fold change of degron read counts [3]: -3.64 | log2 fold change of degron read counts (compound: thalidomide): -3.18

FRCPICGRKFTQKGNLLRHIKL [46F_47R_49P_50I_52G_53R_54K_55F_67L_, Q9UKT9]
log2 fold change of degron read counts [1]: -1.49 | log2 fold change of degron read counts [2]: -0.504 | log2 fold change of degron read counts [3]: 0.233 | log2 fold change of degron read counts (compound: thalidomide): 0.803

FICNQCGRHFTQKGNLLRHIKL [46F_47I_49N_50Q_52G_53R_54H_55F_67L_, Q9UKT9]
log2 fold change of degron read counts [1]: -2.53 | log2 fold change of degron read counts [2]: -2.91 | log2 fold change of degron read counts [3]: -2.85 | log2 fold change of degron read counts (compound: thalidomide): -2.39

FRCDQCGAQFTQKGNLLRHIKL [46F_47R_49D_50Q_52G_53A_54Q_55F_67L_, Q9UKT9]
log2 fold change of degron read counts [1]: -2.54 | log2 fold change of degron read counts [2]: -2.73 | log2 fold change of degron read counts [3]: -1.77 | log2 fold change of degron read counts (compound: thalidomide): -2.38

FMCEQCGASFTQKGNLLRHIKL [46F_47M_49E_50Q_52G_53A_54S_55F_67L_, Q9UKT9]
log2 fold change of degron read counts [1]: -1.6 | log2 fold change of degron read counts [2]: -1.45 | log2 fold change of degron read counts [3]: 1.54 | log2 fold change of degron read counts (compound: thalidomide): -0.529

FWCNQCGRCFTQKGNLLRHIKL [46F_47W_49N_50Q_52G_53R_54C_55F_67L_, Q9UKT9]
log2 fold change of degron read counts [1]: -1.48 | log2 fold change of degron read counts [2]: -2.02 | log2 fold change of degron read counts [3]: -1.83 | log2 fold change of degron read counts (compound: thalidomide): -1.5

LGCEICGFICTQKGNLLRHIKL [46L_47G_49E_50I_52G_53F_54I_55C_67L_, Q9UKT9]
log2 fold change of degron read counts [1]: 0.761 | log2 fold change of degron read counts [2]: -0.0429 | log2 fold change of degron read counts [3]: -0.436 | log2 fold change of degron read counts (compound: thalidomide): -0.337

FMCEICGARFTQKGNLLRHIKL [46F_47M_49E_50I_52G_53A_54R_55F_67L_, Q9UKT9]
log2 fold change of degron read counts [1]: -0.0205 | log2 fold change of degron read counts [2]: -0.359 | log2 fold change of degron read counts [3]: 1.34 | log2 fold change of degron read counts (compound: thalidomide): 1.5

FVCEICGARFTQKGNLLRHIKL [46F_47V_49E_50I_52G_53A_54R_55F_67L_, Q9UKT9]
log2 fold change of degron read counts [1]: 1.67 | log2 fold change of degron read counts [2]: 2.43 | log2 fold change of degron read counts [3]: 1.02 | log2 fold change of degron read counts (compound: thalidomide): 3.07

FYCEICGARFTQKGNLLRHIKL [46F_47Y_49E_50I_52G_53A_54R_55F_67L_, Q9UKT9]
log2 fold change of degron read counts [1]: 3.7 | log2 fold change of degron read counts [2]: 3.37 | log2 fold change of degron read counts [3]: 2.11 | log2 fold change of degron read counts (compound: thalidomide): 1.8

FLCEICGARFTQKGNLLRHIKL [46F_47L_49E_50I_52G_53A_54R_55F_67L_, Q9UKT9]
log2 fold change of degron read counts [1]: 0.574 | log2 fold change of degron read counts [2]: -1.16 | log2 fold change of degron read counts [3]: -0.0449 | log2 fold change of degron read counts (compound: thalidomide): 2.33

FQCEICGAWFTQKGNLLRHIKL [46F_47Q_49E_50I_52G_53A_54W_55F_67L_, Q9UKT9]
log2 fold change of degron read counts [1]: -1.84 | log2 fold change of degron read counts [2]: -0.947 | log2 fold change of degron read counts [3]: 0.615 | log2 fold change of degron read counts (compound: thalidomide): 2.26

FRCEICGARFTQKGNLLRHIKL [46F_47R_49E_50I_52G_53A_54R_55F_67L_, Q9UKT9]
log2 fold change of degron read counts [1]: -0.586 | log2 fold change of degron read counts [2]: -0.873 | log2 fold change of degron read counts [3]: -0.311 | log2 fold change of degron read counts (compound: thalidomide): 0.853

FICEICGARFTQKGNLLRHIKL [46F_47I_49E_50I_52G_53A_54R_55F_67L_, Q9UKT9]
log2 fold change of degron read counts [1]: 0.817 | log2 fold change of degron read counts [2]: 2.66 | log2 fold change of degron read counts [3]: 1.57 | log2 fold change of degron read counts (compound: thalidomide): 3.04

FHCEICGARFTQKGNLLRHIKL [46F_47H_49E_50I_52G_53A_54R_55F_67L_, Q9UKT9]
log2 fold change of degron read counts [1]: 2.72 | log2 fold change of degron read counts [2]: 2.42 | log2 fold change of degron read counts [3]: 0.44 | log2 fold change of degron read counts (compound: thalidomide): 0.706

FDCEICGARFTQKGNLLRHIKL [46F_47D_49E_50I_52G_53A_54R_55F_67L_, Q9UKT9]
log2 fold change of degron read counts [1]: 3.3 | log2 fold change of degron read counts [2]: 1.74 | log2 fold change of degron read counts [3]: 0.651 | log2 fold change of degron read counts (compound: thalidomide): 2.27

FQCEICGARFTQKGNLLRHIKL [46F_47Q_49E_50I_52G_53A_54R_55F_67L_, Q9UKT9]
log2 fold change of degron read counts [1]: 0.106 | log2 fold change of degron read counts [2]: 2.1 | log2 fold change of degron read counts [3]: 1.34 | log2 fold change of degron read counts (compound: thalidomide): 3.7

FACEICGARFTQKGNLLRHIKL [46F_47A_49E_50I_52G_53A_54R_55F_67L_, Q9UKT9]
log2 fold change of degron read counts [1]: 3.84 | log2 fold change of degron read counts [2]: 2.89 | log2 fold change of degron read counts [3]: -0.685 | log2 fold change of degron read counts (compound: thalidomide): 1.16

FGCSVCGHIFTQKGNLLRHIKL [46F_47G_49S_50V_52G_53H_54I_55F_67L_, Q9UKT9]
log2 fold change of degron read counts [1]: -1.23 | log2 fold change of degron read counts [2]: -2.7 | log2 fold change of degron read counts [3]: -2.06 | log2 fold change of degron read counts (compound: thalidomide): -1.9

LHCPICGFDCTQKGNLLRHIKL [46L_47H_49P_50I_52G_53F_54D_55C_67L_, Q9UKT9]
log2 fold change of degron read counts [1]: -1.62 | log2 fold change of degron read counts [2]: -1.37 | log2 fold change of degron read counts [3]: 0.393 | log2 fold change of degron read counts (compound: thalidomide): -0.313

FICNQCGREFTQKGNLLRHIKL [46F_47I_49N_50Q_52G_53R_54E_55F_67L_, Q9UKT9]
log2 fold change of degron read counts [1]: -2.93 | log2 fold change of degron read counts [2]: -3.08 | log2 fold change of degron read counts [3]: -3.08 | log2 fold change of degron read counts (compound: thalidomide): -3.43

FQCEQCGACFTQKGNLLRHIKL [46F_47Q_49E_50Q_52G_53A_54C_55F_67L_, Q9UKT9]
log2 fold change of degron read counts [1]: -1.81 | log2 fold change of degron read counts [2]: 0.107 | log2 fold change of degron read counts [3]: 0.542 | log2 fold change of degron read counts (compound: thalidomide): 3.02

FCCPICGANFTQKGNLLRHIKL [46F_47C_49P_50I_52G_53A_54N_55F_67L_, Q9UKT9]
log2 fold change of degron read counts [1]: 2.07 | log2 fold change of degron read counts [2]: 2.16 | log2 fold change of degron read counts [3]: 2.33 | log2 fold change of degron read counts (compound: thalidomide): 2.22

FMCEICGRGFTQKGNLLRHIKL [46F_47M_49E_50I_52G_53R_54G_55F_67L_, Q9UKT9]
log2 fold change of degron read counts [1]: -1.28 | log2 fold change of degron read counts [2]: -1.8 | log2 fold change of degron read counts [3]: -0.771 | log2 fold change of degron read counts (compound: thalidomide): -1.76
